A number with no mark means an inactive call.
Legend:
Test in all cases: log2 ratio of Biotin-Ahx-Ub-VS probe labelling (compound/DMSO); higher = less target engagement, active = hit call of the paper (q ≤ 0.05, log2 ratio ≤ -1)
Settings in all cases: treatment time: 3 h
[1] = compound: CN(Cc1cccc(Br)c1)C(=O)CCl
Outline: (§1)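 HEK293T lysate (495 µg per sample, in Tris/CHAPS/IGEPAL buffer with protease inhibitors) was treated in triplicate with compound at 50 or 200 µM or with DMSO for 3 h. It was then treated with Biotin-Ahx-Ub-VS (0.5 µM final) for 1 h. Labelled DUBs were NeutrAvidin-enriched, digested with LysC and trypsin, and run by diaPASEF LC-MS/MS. Median-normalised label-free quantities gave average log2 ratios compound/DMSO by unpaired t-test, using proteins with ≥2 unique peptides.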

[2] = compound: CN(Cc1ccccc1)C(=O)CCl
Outline: as §1

[3] = compound: COc1ccc(CN(C)C(=O)CCl)cc1
Outline: as §1

[4] = compound: COc1cccc(CN(CCCc2ccccc2)C(=O)CCl)c1
Outline: as §1

[5] = compound: ClCC(=O)N1CCc2cc(Cl)c(Cl)cc2C1
Outline: as §1

[6] = compound: ClCC(=O)N1CCc2nc(ncc2C1)-c1ccccc1
Outline: as §1

[7] = compound: ClCC(=O)N1CCc2nocc2C1
Outline: as §1

[8] = compound: ClCC(=O)N1CCc2scc(Br)c2C1
Outline: as §1

[9] = compound: ClCC(=O)NC(C1CCCC1)c1cccs1
Outline: as §1

[10] = compound: CN(Cc1cccc(OCc2ccccc2C)c1)C(=O)CCl
Outline: as §1

UniProt P09936, sequence (P09936 whole entry, looked up): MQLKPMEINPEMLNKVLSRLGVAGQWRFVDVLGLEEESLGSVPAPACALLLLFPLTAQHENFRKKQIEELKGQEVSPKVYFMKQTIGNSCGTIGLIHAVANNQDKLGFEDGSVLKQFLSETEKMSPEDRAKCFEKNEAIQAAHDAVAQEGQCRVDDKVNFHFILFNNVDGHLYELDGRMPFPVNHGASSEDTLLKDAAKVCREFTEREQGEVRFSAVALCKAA
UniProt Q70CQ2, sequence (Q70CQ2 whole entry): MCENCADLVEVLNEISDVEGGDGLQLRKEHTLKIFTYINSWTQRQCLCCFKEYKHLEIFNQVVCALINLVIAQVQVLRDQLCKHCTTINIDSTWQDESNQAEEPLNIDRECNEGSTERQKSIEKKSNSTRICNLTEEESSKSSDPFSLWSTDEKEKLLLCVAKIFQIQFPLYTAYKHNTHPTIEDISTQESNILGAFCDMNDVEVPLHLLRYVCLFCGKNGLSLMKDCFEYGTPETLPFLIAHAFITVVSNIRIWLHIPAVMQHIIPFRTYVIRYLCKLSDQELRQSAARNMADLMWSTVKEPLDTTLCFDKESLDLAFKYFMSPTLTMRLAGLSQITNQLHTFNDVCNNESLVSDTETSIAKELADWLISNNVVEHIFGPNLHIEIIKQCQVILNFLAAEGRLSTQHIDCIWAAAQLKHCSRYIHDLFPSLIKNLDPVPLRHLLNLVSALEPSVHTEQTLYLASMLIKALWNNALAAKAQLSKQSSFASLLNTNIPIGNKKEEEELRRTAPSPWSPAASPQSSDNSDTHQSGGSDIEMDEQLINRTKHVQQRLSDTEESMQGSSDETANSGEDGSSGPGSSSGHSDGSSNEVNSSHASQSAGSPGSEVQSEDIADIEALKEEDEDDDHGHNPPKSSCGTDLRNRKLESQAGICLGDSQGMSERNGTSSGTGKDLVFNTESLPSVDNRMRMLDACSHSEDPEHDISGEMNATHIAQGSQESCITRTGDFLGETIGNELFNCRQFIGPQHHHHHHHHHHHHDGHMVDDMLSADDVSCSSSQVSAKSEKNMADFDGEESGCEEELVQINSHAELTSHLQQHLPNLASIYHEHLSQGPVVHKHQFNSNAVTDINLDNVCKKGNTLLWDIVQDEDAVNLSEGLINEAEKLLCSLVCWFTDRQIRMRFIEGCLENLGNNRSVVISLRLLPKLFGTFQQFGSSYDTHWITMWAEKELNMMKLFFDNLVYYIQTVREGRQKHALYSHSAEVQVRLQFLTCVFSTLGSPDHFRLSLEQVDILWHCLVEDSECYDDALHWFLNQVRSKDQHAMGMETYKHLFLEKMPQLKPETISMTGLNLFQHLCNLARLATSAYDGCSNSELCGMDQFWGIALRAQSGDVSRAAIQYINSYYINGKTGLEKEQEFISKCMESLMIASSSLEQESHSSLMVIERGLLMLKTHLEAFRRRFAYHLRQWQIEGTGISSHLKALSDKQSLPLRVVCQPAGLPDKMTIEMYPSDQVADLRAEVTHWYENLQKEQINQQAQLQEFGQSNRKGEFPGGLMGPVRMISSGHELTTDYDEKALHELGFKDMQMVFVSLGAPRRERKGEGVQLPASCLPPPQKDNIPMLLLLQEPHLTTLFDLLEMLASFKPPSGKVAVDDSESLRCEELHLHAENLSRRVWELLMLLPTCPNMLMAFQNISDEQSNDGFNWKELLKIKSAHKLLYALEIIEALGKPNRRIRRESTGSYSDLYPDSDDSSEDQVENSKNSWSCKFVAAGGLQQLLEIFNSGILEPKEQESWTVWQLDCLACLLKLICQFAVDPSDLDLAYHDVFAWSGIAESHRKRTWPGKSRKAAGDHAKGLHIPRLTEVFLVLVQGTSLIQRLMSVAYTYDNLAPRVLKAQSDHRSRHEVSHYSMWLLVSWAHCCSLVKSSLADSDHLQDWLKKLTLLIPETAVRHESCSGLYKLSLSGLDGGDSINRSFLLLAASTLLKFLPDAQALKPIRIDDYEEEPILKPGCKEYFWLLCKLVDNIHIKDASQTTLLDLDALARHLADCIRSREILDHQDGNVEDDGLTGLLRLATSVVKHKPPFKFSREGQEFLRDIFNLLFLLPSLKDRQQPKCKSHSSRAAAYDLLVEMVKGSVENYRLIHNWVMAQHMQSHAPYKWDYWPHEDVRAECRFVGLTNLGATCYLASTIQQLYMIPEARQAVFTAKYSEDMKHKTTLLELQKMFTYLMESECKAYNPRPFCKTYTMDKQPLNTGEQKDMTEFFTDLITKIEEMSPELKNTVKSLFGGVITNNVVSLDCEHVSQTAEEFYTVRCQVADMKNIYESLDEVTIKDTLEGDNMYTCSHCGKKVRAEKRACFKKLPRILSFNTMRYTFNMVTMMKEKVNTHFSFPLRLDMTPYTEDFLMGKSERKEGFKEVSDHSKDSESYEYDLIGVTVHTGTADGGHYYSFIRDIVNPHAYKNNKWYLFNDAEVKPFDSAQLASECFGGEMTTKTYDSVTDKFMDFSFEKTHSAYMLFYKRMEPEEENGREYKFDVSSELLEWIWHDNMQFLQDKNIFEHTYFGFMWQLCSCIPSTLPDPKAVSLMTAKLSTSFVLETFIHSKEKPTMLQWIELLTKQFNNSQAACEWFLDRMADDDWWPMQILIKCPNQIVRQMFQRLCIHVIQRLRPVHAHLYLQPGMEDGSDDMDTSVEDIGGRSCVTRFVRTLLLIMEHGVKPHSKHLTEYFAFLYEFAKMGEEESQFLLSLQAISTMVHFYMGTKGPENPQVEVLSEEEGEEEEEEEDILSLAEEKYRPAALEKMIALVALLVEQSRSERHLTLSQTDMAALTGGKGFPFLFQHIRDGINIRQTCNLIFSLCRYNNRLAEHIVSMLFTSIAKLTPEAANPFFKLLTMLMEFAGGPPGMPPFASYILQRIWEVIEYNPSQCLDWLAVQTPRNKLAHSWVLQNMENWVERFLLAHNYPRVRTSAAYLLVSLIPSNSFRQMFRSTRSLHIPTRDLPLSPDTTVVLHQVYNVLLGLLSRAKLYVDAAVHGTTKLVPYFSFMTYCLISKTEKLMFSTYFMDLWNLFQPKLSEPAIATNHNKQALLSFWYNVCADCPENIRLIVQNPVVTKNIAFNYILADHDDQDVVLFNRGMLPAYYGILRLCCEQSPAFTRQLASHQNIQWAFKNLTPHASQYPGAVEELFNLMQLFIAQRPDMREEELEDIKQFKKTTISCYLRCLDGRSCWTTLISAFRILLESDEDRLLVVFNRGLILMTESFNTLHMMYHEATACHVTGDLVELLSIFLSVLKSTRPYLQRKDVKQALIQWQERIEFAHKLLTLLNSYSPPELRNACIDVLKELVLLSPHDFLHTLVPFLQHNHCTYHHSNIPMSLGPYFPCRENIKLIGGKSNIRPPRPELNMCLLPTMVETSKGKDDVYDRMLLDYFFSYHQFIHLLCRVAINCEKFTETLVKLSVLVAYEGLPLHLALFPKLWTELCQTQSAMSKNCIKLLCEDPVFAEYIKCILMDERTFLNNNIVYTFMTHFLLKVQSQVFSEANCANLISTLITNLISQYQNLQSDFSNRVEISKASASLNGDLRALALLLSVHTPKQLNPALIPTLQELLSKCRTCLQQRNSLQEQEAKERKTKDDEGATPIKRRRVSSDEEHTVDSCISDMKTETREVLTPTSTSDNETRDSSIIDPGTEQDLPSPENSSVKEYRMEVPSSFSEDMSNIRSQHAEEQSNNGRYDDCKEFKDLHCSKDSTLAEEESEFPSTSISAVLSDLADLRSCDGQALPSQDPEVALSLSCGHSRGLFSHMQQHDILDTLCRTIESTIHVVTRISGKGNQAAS
UniProt P15374, sequence (P15374 whole entry): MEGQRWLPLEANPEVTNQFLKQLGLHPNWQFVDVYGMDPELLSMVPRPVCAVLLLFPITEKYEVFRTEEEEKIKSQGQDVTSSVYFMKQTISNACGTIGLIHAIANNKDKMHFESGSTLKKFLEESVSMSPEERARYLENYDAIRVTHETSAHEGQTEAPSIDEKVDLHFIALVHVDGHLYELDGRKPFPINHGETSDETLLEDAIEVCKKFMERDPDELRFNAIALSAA
UniProt Q01804, sequence (Q01804 whole entry): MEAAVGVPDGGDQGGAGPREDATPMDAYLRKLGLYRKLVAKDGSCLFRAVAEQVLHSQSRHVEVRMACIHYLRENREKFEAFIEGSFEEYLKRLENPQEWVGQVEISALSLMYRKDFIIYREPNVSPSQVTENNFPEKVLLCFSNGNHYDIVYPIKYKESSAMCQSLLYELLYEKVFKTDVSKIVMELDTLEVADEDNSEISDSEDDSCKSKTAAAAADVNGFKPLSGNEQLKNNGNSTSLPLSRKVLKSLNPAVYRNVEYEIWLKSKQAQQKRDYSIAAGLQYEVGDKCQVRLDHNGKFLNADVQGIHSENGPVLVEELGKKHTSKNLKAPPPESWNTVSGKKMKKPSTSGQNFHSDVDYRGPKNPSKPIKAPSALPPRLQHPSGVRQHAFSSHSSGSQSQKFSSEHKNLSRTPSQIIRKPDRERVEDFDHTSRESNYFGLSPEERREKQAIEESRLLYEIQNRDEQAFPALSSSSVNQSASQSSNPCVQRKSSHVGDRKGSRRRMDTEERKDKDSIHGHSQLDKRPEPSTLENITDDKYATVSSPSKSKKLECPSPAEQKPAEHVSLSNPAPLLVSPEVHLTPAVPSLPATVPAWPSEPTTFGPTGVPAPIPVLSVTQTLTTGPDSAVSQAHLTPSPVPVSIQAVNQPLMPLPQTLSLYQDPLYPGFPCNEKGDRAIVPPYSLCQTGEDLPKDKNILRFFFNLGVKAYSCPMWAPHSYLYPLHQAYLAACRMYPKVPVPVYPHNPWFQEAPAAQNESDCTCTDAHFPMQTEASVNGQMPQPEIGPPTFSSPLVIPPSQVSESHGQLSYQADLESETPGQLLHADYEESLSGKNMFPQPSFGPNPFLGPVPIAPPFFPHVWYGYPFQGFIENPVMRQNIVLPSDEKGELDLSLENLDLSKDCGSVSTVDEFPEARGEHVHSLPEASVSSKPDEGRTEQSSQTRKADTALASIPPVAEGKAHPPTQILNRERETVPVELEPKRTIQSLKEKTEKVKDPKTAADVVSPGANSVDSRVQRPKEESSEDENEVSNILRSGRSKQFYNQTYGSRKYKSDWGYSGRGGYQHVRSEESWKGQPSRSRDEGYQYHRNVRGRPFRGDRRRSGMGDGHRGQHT

| Target | log2 ratio of Biotin-Ahx-Ub-VS probe labelling ([1]; compound concentration: 50uM) | log2 ratio of Biotin-Ahx-Ub-VS probe labelling ([1]; compound concentration: 200uM) | log2 ratio of Biotin-Ahx-Ub-VS probe labelling ([2]; compound concentration: 50uM) | log2 ratio of Biotin-Ahx-Ub-VS probe labelling ([2]; compound concentration: 200uM) | log2 ratio of Biotin-Ahx-Ub-VS probe labelling ([3]; compound concentration: 50uM) | log2 ratio of Biotin-Ahx-Ub-VS probe labelling ([3]; compound concentration: 200uM) | log2 ratio of Biotin-Ahx-Ub-VS probe labelling ([4]; compound concentration: 50uM) | log2 ratio of Biotin-Ahx-Ub-VS probe labelling ([4]; compound concentration: 200uM) | log2 ratio of Biotin-Ahx-Ub-VS probe labelling ([5]; compound concentration: 50uM) | log2 ratio of Biotin-Ahx-Ub-VS probe labelling ([5]; compound concentration: 200uM) | log2 ratio of Biotin-Ahx-Ub-VS probe labelling ([6]; compound concentration: 50uM) | log2 ratio of Biotin-Ahx-Ub-VS probe labelling ([6]; compound concentration: 200uM) | log2 ratio of Biotin-Ahx-Ub-VS probe labelling ([7]; compound concentration: 50uM) | log2 ratio of Biotin-Ahx-Ub-VS probe labelling ([7]; compound concentration: 200uM) | log2 ratio of Biotin-Ahx-Ub-VS probe labelling ([8]; compound concentration: 50uM) | log2 ratio of Biotin-Ahx-Ub-VS probe labelling ([8]; compound concentration: 200uM) | log2 ratio of Biotin-Ahx-Ub-VS probe labelling ([9]; compound concentration: 50uM) | log2 ratio of Biotin-Ahx-Ub-VS probe labelling ([9]; compound concentration: 200uM) | log2 ratio of Biotin-Ahx-Ub-VS probe labelling ([10]; compound concentration: 50uM) | log2 ratio of Biotin-Ahx-Ub-VS probe labelling ([10]; compound concentration: 200uM) |
| --- | --- | --- | --- | --- | --- | --- | --- | --- | --- | --- | --- | --- | --- | --- | --- | --- | --- | --- | --- | --- |
| UCHL1 (UniProt P09936) | -0.0723 | 0.424 | -0.373 | -0.192 | -0.293 | 0.0271 | 0.0165 | 0.0676 | 0.153 | -0.0523 | 0.109 | -0.0372 | -0.379 | -0.3 | -0.0189 | -0.0895 | -0.0993 | -0.00199 | – | – |
| OTUD4 (UniProt Q01804) | -0.0958 | -0.146 | -0.294 | -0.346 | -0.216 | -0.205 | -0.174 | -0.415 | 0.000974 | -0.823 | 0.0593 | -0.446 | -0.424 | -0.874 | -0.0278 | -0.809 | -0.284 | -0.721 | – | – |
| MINDY4 (UniProt Q4G0A6) | 0.681 | -1.19 (active) | 0.106 | -0.273 | 0.675 | 0.712 | 0.722 | 0.797 | 0.706 | 0.819 | 0.669 | 0.652 | 0.0993 | 0.614 | 0.589 | 0.525 | 0.738 | 0.487 | – | – |
| UCHL3 (UniProt P15374) | -0.149 | -0.181 | -0.409 | -0.314 | -0.297 | -0.108 | -0.15 | -0.296 | -0.0194 | -0.59 | -0.0966 | -0.705 | -0.331 | -0.399 | -1.73 (active) | -4.16 (active) | -0.0539 | -0.088 | – | – |
| UniProt P51784 | 0.019 | -0.0885 | -0.135 | -0.305 | -0.149 | -0.291 | -0.0998 | -0.339 | 0.125 | -0.807 | 0.0941 | -0.284 | -0.0884 | -0.403 | -0.0183 | -0.573 | 0.0513 | -0.0659 | – | – |
| USP34 (UniProt Q70CQ2) | 0.504 | 0.192 | 0.682 | -0.913 | 0.746 | -0.399 | -0.287 | -0.935 | -0.17 | -1.47 (active) | 0.583 | -0.403 | 0.31 | -0.0396 | 0.689 | -0.0731 | -0.0579 | -0.14 | – | – |
| PRPF8 (UniProt Q6P2Q9) | -0.00418 | 0.0824 | -0.0842 | 0.108 | 0.0375 | 0.065 | 0.00751 | 0.0603 | 0.0965 | 0.0914 | 0.046 | 0.0608 | -0.0702 | 0.00362 | -0.00317 | 0.0413 | 0.122 | -0.028 | -0.075 | 0.0126 |
| USP22 (UniProt Q9UPT9) | -0.105 | 0.476 | -0.208 | -0.176 | -0.0376 | -0.15 | -0.102 | -0.225 | -0.0223 | -0.226 | -0.0429 | -0.339 | 0.0391 | -0.233 | -0.0943 | -0.362 | -0.0796 | -0.154 | – | – |

From the supplement of paper PMC11732987, “Enantioselective OTUD7B fragment discovery through chemoproteomics screening and high-throughput optimisation” (Communications Chemistry, 2025)
